Screens from PubChem.
AmpC no deterg – blocks E. coli AmpC beta-lactamase in detergent-free assay; hit rate 0.52% among 330,000; P00811; Potency, µM (titrated, usually from 57.1 µM), most hits filed as inhibitors; AmpC nitrocefin hydrolysis, absorbance 480 nm, 0.0001% Triton; note: nearly all actives have a fitted effect of over 20% in size
Target sequence (P00811 whole entry, looked up): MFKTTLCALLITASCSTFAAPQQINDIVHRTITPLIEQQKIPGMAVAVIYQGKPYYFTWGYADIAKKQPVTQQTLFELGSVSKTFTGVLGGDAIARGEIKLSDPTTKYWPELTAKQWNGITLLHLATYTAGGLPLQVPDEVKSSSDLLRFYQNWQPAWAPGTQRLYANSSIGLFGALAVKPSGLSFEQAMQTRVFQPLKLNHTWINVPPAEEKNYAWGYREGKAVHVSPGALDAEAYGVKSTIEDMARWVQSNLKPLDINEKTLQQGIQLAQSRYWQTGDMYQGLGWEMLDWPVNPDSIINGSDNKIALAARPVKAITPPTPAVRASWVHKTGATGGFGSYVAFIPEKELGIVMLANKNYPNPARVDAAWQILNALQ
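AmpC (5.3 nM in the dispensed reagent) in 20 mM phosphate pH 7.0 with 0.01% (detergent screen) or 0.0001% Triton X-100 was preincubated with compounds for 15 min at room temperature. Nitrocefin was then added from an 800 uM solution, and hydrolysis was followed at 480 nm.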
AmpC detergent – inhibitors of E. coli AmpC beta-lactamase with detergent | P00811 | hit rate 0.041% among 370,000 | Potency, µM (top dose mostly 114 µM), hits mostly inhibitors | AID 485294 | AmpC hydrolysis of nitrocefin, absorbance 480 nm, 0.01% Triton; note: nearly all actives have a fitted effect of over 25% in size
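20 mM phosphate pH 7.0 + 0.01% (detergent screen) or 0.0001% Triton X-100; 5.3 nM AmpC reagent; cpd preinc 15 min RT; nitrocefin (800 uM stock) to start; A480 q20 s × 4 min; Activity was normalised to no-enzyme and no-compound control wells.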
HCMV inh – human cytomegalovirus inhibition; AID 1259415; HFF cells, HCMV-luciferase reporter, 72 h; hits give low values; activity change, negative = inhibition, % at 57.5 µM; hit rate 4.5% among 410,000; in the data active = activity change below about -60%; inconclusive = no clear call, values can overlap the other calls; inactive = above about -39%
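Two compound doses tested in HFFs infected with HCMV-luciferase, MOI 1 PFU/cell, 72 h at 37C. Lysate luminescence read with OneGlo; data normalized against buffer-only and 10uM Salinomycin inhibitor controls.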
FMDV inh – antivirals against foot and mouth disease virus. FMDV antiviral cell-based qHTS. Potency, µM (series often up to 57.9 µM), hits mostly inhibitors. hit rate 1.2% among 410,000. AID 1159524; calls by dose curve; tested in HEK293T cells; note: read-out not given here; nearly all actives have a fitted effect of over 45% in size
HCV inhibitor – inhibitors of hepatitis C virus infection | Huh7.5.1 HCVcc-Cre infection, luciferase reporter, 44 h | Potency, µM (doses to about 41.8 µM), hits mostly inhibitors | hit rate 3.4% among 340,000 | AID 651820
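After 44 h co-culture of compound, cells and HCVcc-Cre (~0.5 moi), substrate is added for 15 min at room temperature and luciferase measured over 15 sec. Cells were seeded at 1,000/well and pre-cultured 4 h.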
A number is an active result; – = inactive; ? = inconclusive; · = no result given; [ ] = dose if it differs, or a comment. In the library only some 7.3% were active in any assay of this set; here they are far more common. Unless noted, calls come from the whole dose curve; as a rule, active = well fitted curve in the direction sought with a large enough effect; inconclusive = small, poorly fitted or top-dose-only effect, or another doubt; inactive = no such curve, though single readings can be large; an effect the other way counts as inactive or inconclusive.

SMILES | AmpC no deterg | AmpC detergent | HCMV inh | FMDV inh | HCV inhibitor
O=C(c1ccccc1)N(Cc1nc2ccccc2c(=O)[nH]1)C1CCCC1 | – | – | – | – | –
O=C(CCCCn1c(=O)[nH]c2ccccc2c1=O)N1CCN(c2cccc(C(F)(F)F)c2)CC1 | – | – | – | – | 11µM
CCOc1ccc(NC(=O)Cn2cc(C(=O)c3ccc(CC)cc3)c(=O)c3cc4c(cc32)OCO4)cc1 | · | – | – | – | ·
COc1ccccc1C(=O)Nc1ccc(S(=O)(=O)N2CCc3ccccc32)cc1 | – | – | – | · | –
Cc1ccc(C(=O)NCC(C)(C)N2CCOCC2)s1 | – | – | – | – | –
S=c1[nH]nc(Cc2ccc(Br)cc2)n1/N=C/c1ccc(Cl)cc1 | –[2.29 µM] | – | -67 | – | –
COc1ccc(CCN(Cc2cccs2)S(=O)(=O)c2ccc(-n3cnnn3)cc2)cc1OC | – | ? | ? | ? | 11.2µM
Cc1nn(-c2ccccc2)c(N)c1-c1ccccc1 | – | – | – | – | –
CCN(c1ccc(OC)cc1)S(=O)(=O)c1cc(-c2cc(C)no2)ccc1C(C)C | – | – | – | – | 12.6µM
CC(C)c1nc(NCCO)c(C#N)c2c1CCCC2 | – | – | -66 | ? | ?
COc1cc(Cl)cc2c1Sc1ccccc1/C2=C/CCN(C)C | – | – | · | – | 4.47µM
Cc1cc(C)cc(NC(=O)CCCn2c3ccccc3c(=O)c3ccccc32)c1 | · | – | -77 | ? | ·
O=C(CCCN1C(=O)/C(=C/c2cccs2)SC1=S)Nc1ccccc1O | – | – | -91.3 | – | ?
COc1cc(C(CCN2CCOCC2)c2c(OC)cc(OC)c3c(C)cc(=O)oc23)cc(OC)c1OC (stereo not drawn) | – | – | – | – | –
CCn1c(CC(=O)Nc2ccc(Cl)c(Cl)c2)nnc1SCc1ccc(Cl)cc1 | – | ? | -100 | – | –
Cc1nc(SCC(=O)Nc2ccc(Br)cc2)[nH]c(=O)c1Cc1ccccc1 | · | – | – | – | ·
CC1=C(C(=O)OCc2ccccc2)C(/C=C/c2ccccc2)NC(=S)N1 (stereo not drawn) | – | ? | – | ? | 8.91µM
COCCNC(=O)NC(=O)CSc1nc(C)c(C)c(C)n1 | – | – | – | – | –
CC(C)c1ccccc1NC(=O)COC(=O)c1c2c(nc3ccccc13)CCN(Cc1ccccc1)C2 | 3.5µM | – | – | – | ?
Cc1ccc(C2=CC(=O)N(CCN)C2)cc1 | · | · | – | · | ·
CCOC(=O)N1CCN(c2nc(-c3cccs3)nc3ccccc23)CC1 | – | – | ? | – | ?
Cc1ccc(C(=O)N/C(=C\c2ccc(Br)cc2)c2nc(=S)[nH][nH]2)cc1 | – | – | -70.8 | · | –
CCC(=O)N1CCN(c2ccc(Cl)cc2NC(=O)c2ccc3c(c2)OCCO3)CC1 | · | – | -61.2 | – | –
Cc1ccc(S(=O)(=O)/C(C#N)=C/c2ccccc2OCc2ccccc2)cc1 | – | – | -68.9 | – | –
Oc1cc(-c2ccncc2)cc2cccnc12 | – | – | -96.9 | – | ·
SMILES | AmpC no deterg | AmpC detergent | HCMV inh | FMDV inh | HCV inhibitor
COc1ccc(C(=O)/C(C#N)=N/Nc2ccc([N+](=O)[O-])cc2)cc1 | – | – | -114.0 | ? | 1.58µM
Cc1[nH]c2ccccc2c1C(=O)COC(=O)c1cccc(S(=O)(=O)N2CCCCC2)c1 | – | – | -77.9 | – | ?
CS(=O)(=O)N1CCN(c2ccccc2NC(=O)c2cc(Br)ccc2Cl)CC1 | –[2.29 µM] | – | – | – | –
O=C(CN1CCOCC1)Nc1ccc(Cl)cn1 | – | – | – | – | –
CSc1ncccc1C(=O)NCCN1Cc2ccccc2OC(c2ccccc2F)C1 (stereo not drawn) | · | · | · | – | ·
O=C(NCCc1c[nH]c2ccccc12)/C(=C/c1ccco1)NC(=O)c1ccco1 | – | – | – | – | –
O=S1(=O)CCOC[C@H](Cc2ccccc2)N1Cc1cccc(C(F)(F)F)c1 | · | · | – | – | ?
Cc1ccc2nc(/C(C#N)=C/c3ccc(-c4cccc([N+](=O)[O-])c4)o3)[nH]c2c1 | 11.2µM | – | -62.2 | – | –
COc1ccc(NC(=O)CSc2nc(-c3ccc(F)cc3)[nH]c2-c2ccc(C)cc2)cc1OC | · | – | – | ? | ·
CC(NC(=O)C(=O)N/N=C\c1ccc([N+](=O)[O-])cc1)c1ccccc1 (stereo not drawn) | – | – | – | – | –
COc1ccc(C(=O)Nc2nc(-c3nnn(-c4cc(OC)ccc4OC)c3C)ns2)cc1 | · | – | ? | – | ·
O=C1NC[C@H](Cc2ccccc2)N(CC2CCN(CCCC3CCCC3)CC2)C1=O | · | · | – | – | –
COc1cc(/C=C2\SC(=O)N(Cc3ccc(F)cc3)C2=O)cc([N+](=O)[O-])c1O | – | – | -76 | – | –
CC(C)CCn1nnnc1CN1CCN(c2ccc(F)cc2)CC1 | – | – | -102 | – | –
CCC(=O)Nc1nc2c(s1)COc1ccccc1-2 | 2.82µM | – | – | – | –
COc1ccc(S(=O)(=O)N2CCCC(C(=O)N3CCN(c4ccccc4)CC3)C2)cc1Cl (stereo not drawn) | – | – | – | 35µM | ?
CN(C)CCCn1c2c(c(SCC(=O)Nc3ccc4c(c3)OCO4)nc1=O)CCC2 | – | ? | – | – | –
Nc1cc(-c2ccccc2)nc2ccccc12 | · | · | – | · | ·
CCOC(=O)N1CCC(n2c(=S)[nH]c3cc(OCC)c(OCC)cc3c2=O)CC1 | – | – | -76.7 | – | –
CC(=NNc1ccc2ccccc2n1)c1ccccn1 | · | · | -101 | · | ·
Cc1cc(Cl)ccc1NC(=S)NCC(C)C | – | – | -73.4 | – | –
COc1ccc(-c2[nH]c(-c3cccc(OC)c3)nc2SCC(=O)NCc2ccco2)cc1 | 10µM | – | – | – | 11µM
COc1ccc(S(=O)(=O)N2CCCC(C(=O)O)C2)cc1Cl (stereo not drawn) | · | – | – | – | –
Cc1cc(NC(=O)Nc2nc3c(s2)CCCCCC3)ccc1Br | · | – | – | – | ·
Cc1cc2n(n1)C(c1ccc3c(c1)OCO3)Nc1ccccc1-2 (stereo not drawn) | – | – | – | – | ?
SMILES | AmpC no deterg | AmpC detergent | HCMV inh | FMDV inh | HCV inhibitor
CCNc1ccc(Br)cc(C(=O)/C=C/c2ccc(Cl)cc2)c1=O | – | – | · | ? | ?
Cc1cc(C(=O)NCc2cccc(Br)c2)c2c(C)nn(-c3ccccc3)c2n1 | · | – | – | – | ·
COc1cccc(-c2ccc3ncnc(NCc4cccc(F)c4)c3c2)c1 | – | ? | · | · | ·
CC(C)Cc1nc2cc(NS(=O)(=O)N(C)C)cc(C(=O)N3CCOc4ccccc4C3)c2n1C | · | · | · | – | ·
O=C(CSc1nc2ccccc2c(=O)n1Cc1ccco1)NCc1ccco1 | – | – | – | · | 10µM
CCOc1ccc2oc(C(=O)NC3CC(C)(C)NC(C)(C)C3)c(C)c2c1 | – | – | – | – | 13µM
NC(Cc1ccc(O)cc1)C(=O)NN=Cc1ccccc1O (stereo not drawn) | · | · | – | · | ·
CC(C)[C@H](NC(=O)N1CCn2c1nc1ccccc12)C(=O)N[C@H](C(=O)O)c1ccccc1 | – | – | – | – | –
